A selection: hits, their analogues and other compounds. The true share with any hit is near 1.6%.
TRAIL sens C8: caspase-8 TRAIL sensitization; NB7+C8 cells + TRAIL, ATPlite viability luminescence; inhibition (viability loss, TRAIL sensitization), % at 10 µM; actives 1% (n = 360,000); AID 624354;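 active means compounds causing at least 50% loss of cell viability in the single-dose screen, relative to plate controls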
Platelet DG rel: platelet dense granule release activity | human platelet-rich plasma, SFLLRN dense granule ATP release, luminescence | inhibition, %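 (compounds screened at 7.5 µM in platelet-rich plasma)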 | actives 0.22% (n = 300,000) | AID 1663;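 active means mean replicate score, as percent of positive control, at or above 50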
STAT3 blocker: reduces IL-6 driven STAT3 reporter signal; inhibition, % at 5.5 µM; actives 0.89% (n = 190,000); U3A cells, IL-6 STAT3-luciferase reporter, luminescence; host cell line lacks STAT1; AID 862;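 active means inhibition above the mean inhibition across all screened compounds plus 3 SD, cut at about 44% in these data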;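 further: 0% = DMSO only wells and 100% = 100 µM nifuroxazide control wells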
PPC-1+TRAIL kill: compounds killing PPC-1 cancer cells with TRAIL present (potentiator screen, no TRAIL-free arm); PPC-1 cells + TRAIL, ATPLite viability luminescence; cell killing (% activity), % at 4 µM or 5 µM; actives 0.41% (n = 220,000); AID 1443;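 active means cell killing above 50% in the first pass at 4 µM, then a duplicate retest at 5 µM averaging 50% or more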;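 further: plate controls were cells with TRAIL plus DMSO for no effect and medium-only wells lacking cells for full effect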
STAT1 inh: STAT1 signaling inhibition; NIH 3T3 STAT1-luciferase reporter, IFN-gamma, luminescence; inhibition, % at 5.5 µM; actives 0.35% (n = 200,000); AID 920;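 active means inhibition above a set limit, the mean inhibition across all tested compounds plus 3 SD, cut at about 34% in these data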;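 further: 0% = IFN-gamma with DMSO and 100% = IFN-gamma with 300 µM nifuroxazide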
Active calls of the source: *; / = no result shown.

SMILES | TRAIL sens C8 | Platelet DG rel | STAT3 blocker | PPC-1+TRAIL kill | STAT1 inh
CCOC(=O)C1(c2ccccc2)CCN(CCC(=O)Nc2cccc(Br)c2)CC1 | 19 | / | / | / | /
CCCCCCCCCOc1ccc2[nH]cc(CCN)c2c1 | / | / | / | 61* | /
CC(N)Cc1ccccc1Sc1ccc(O)cc1 (stereo unspecified) | / | 76* | 15 | 19 | 9
COc1ccc(-n2nnnc2C(c2cc3ccccc3o2)N2CCC(n3c(=O)[nH]c4ccccc43)CC2)cc1 (stereo unspecified) | 66* | / | / | / | /
COc1ccc(N2CCN(CCCN)CC2)cc1 | -8 | 63* | 12 | / | -3
O=C(CCCc1ccc(N(CCCl)CCCl)cc1)NCc1ccccc1 | -18 | / | / | / | /
COc1ccc(CC2C(=O)NC(C)C(=O)N(C)C3C(=O)N(C)C(Cc4ccc(O)c(c4)Oc4ccc(cc4)C3O)C(=O)NC(C)C(=O)NC(C)C(=O)N2C)cc1 (stereo unspecified) | 66* | / | / | / | /
CCOC(=O)c1cc2ccccc2n1C1CCN(Cc2ccccc2)CC1 | 7 | / | / | / | /
CCCN1CCc2cccc3c2[C@H]1Cc1ccc(O)c(O)c1-3 | 46* | 1 | / | / | /
Cc1nc2ccccn2c1P(=S)(c1ccccc1)c1ccccc1 | 10 | / | / | / | /
O=c1[nH]c2ccccc2n1C1CCN(C(c2cc3ccccc3o2)c2nnnn2-c2ccc3c(c2)OCCO3)CC1 (stereo unspecified) | 86* | / | / | / | /
CN(C)Cc1ccccc1OC(=O)N(C)C | -11 | -10 | 4 | 16 | 1
CC1CCC(C(C)C)C(OC(=O)Cn2c(COc3ccccc3)[n+](C)c3ccccc32)C1 (stereo unspecified) | 53* | -1 | / | 9 | /
Cc1cccc(N2C(=O)NC(=O)/C(=C\c3cccn3-c3ccc(Cl)cc3)C2=O)c1 | 13 | 13 | -13 | 0 | 34*
O=C(COC(=O)c1cc(Br)cc(Br)c1O)NC12CC3CC(CC(C3)C1)C2 | -3 | / | / | / | /
C=C1C(=O)O[C@@H]2C[C@@H](C)[C@@H]3C=CC(=O)[C@@]3(C)[C@@H](OC(=O)CC(=O)O[C@H]3[C@@H]4C(=C)C(=O)O[C@@H]4C[C@@H](C)[C@@H]4C=CC(=O)[C@]43C)[C@H]12 | 95* | -5 | / | -17 | /
O=C1NCN(c2ccccc2)C12CCN(C(c1cccc3ccccc13)c1nnnn1C1CCCCC1)CC2 (stereo unspecified) | -10 | / | / | / | /
C=CCn1c(O)c(C(CC)=NCc2cc(OC)cc(OC)c2)c(=O)[nH]c1=O | 50* | 0 | 21 | 20 | 16
C=C1C(=O)OC2CC(C)C3C=CC(=O)C3(C)C(O)C12 (stereo unspecified) | 86* | / | / | / | /
C=C1C(=O)O[C@H]2[C@H]1[C@H](OC(=O)CC(=O)O[C@@H]1C[C@@H](C)[C@@H]3C=CC(=O)[C@@]3(C)[C@H]3OC(=O)C(=C)[C@H]13)C[C@@H](C)[C@H]1C=CC(=O)[C@]12C | 27 | -1 | / | 4 | /
CNC(=O)Oc1ccc(-c2cn3cc(C)ccc3n2)cc1 | 93* | 21 | 106* | 88* | 82*
Cc1cc(C)cc(N2C(=O)NC(=O)/C(=C/c3cccn3-c3ccc(Cl)cc3)C2=O)c1 | 11 | 1 | -2 | 36 | 16
C[C@H]1CCC/C=C/C2C[C@H](O)CC2[C@H](O)/C=C/C(=O)O1 (stereo partly specified) | 34 | 8 | 93* | 43 | 46*
CN(C)c1ccc(C2C3C=CC(C3)C2(C#N)C(=O)O)c(Br)c1 (stereo unspecified) | 2 | 0 | / | / | /
CN1CCN(c2nc(N)cc(=O)[nH]2)CC1 | -17 | -6 | / | -12 | /
SMILES | TRAIL sens C8 | Platelet DG rel | STAT3 blocker | PPC-1+TRAIL kill | STAT1 inh
CN(C)CC(C(=O)Cc1ccccc1)c1ccccc1 (stereo unspecified) | 63* | / | / | / | /
COc1ccc(C(c2nnnn2-c2ccc(OC)cc2)N2CCC(n3c(=O)[nH]c4ccccc43)CC2)cc1 (stereo unspecified) | 14 | / | / | / | /
CCCC[C@@H](C)C[C@@H](C)C(=O)N(C)[C@@H](CC(C)C)C(=O)N[C@H](C(=O)N(C)[C@H](C(=O)N1C[C@@H](O)C[C@H]1C(=O)N1C(=O)C=C[C@@H]1C)C(C)C)C(C)OC(C)=O (stereo partly specified) | 89* | / | / | / | /
CN(C)C(=O)O/N=C(\N)COc1ccc(C(C)(C)C)cc1 | 90* | 2 | / | 21 | /
CC(C)(OOC1(c2ccccc2)NC(=O)c2ccccc21)c1ccccc1 (stereo unspecified) | 7 | / | / | / | /
CC(C)(O)/C=C/C(=O)C(C)(O)C1C(O)CC2(C)C3CC=C4C(C=C(O)C(=O)C4(C)C)C3(C)C(=O)CC12C (stereo unspecified) | 62* | / | / | / | /
CCOC(=O)c1c(N)n(CCCOC(=O)c2ccco2)c2nc3ccccc3nc12 | 52* | -11 | 18 | 21 | 3
COc1ccc2[nH]cc(CCN)c2c1 | -18 | / | 10 | 12 | 0
COc1ccc(NC(=O)N2C[C@@H]3C[C@@H](C2)c2cccc(=O)n2C3)cc1 | -4 | -2 | / | / | /
C1=CC(Cc2cncs2)c2ccccc21 (stereo unspecified) | 7 | / | / | / | /
CC1=NN=C(c2ccc(N)cc2)c2cc3c(cc2C1)OCO3 | 7 | / | / | / | /
O=C(Nc1cc(Cl)cc(Cl)c1)N1Cc2ccccc2-n2nncc2C1 | -12 | / | / | / | /
CC(C)(C)C(=O)N1Cc2cc(-c3ccccc3)ccc2-n2nncc2C1 | -9 | / | / | / | /
C=C(C)[C@@H]1[C@H]2OC(=O)[C@H]1[C@]1(O)C[C@H]3O[C@]34C(=O)O[C@H]2[C@]14C | 5 | / | / | / | /
O=c1[nH]c2ccccc2n1C1CCN(C(CCc2ccccc2)c2nnnn2Cc2ccccc2)CC1 (stereo unspecified) | 91* | / | / | / | /
COc1ccc(C(CC(=O)N2CCC3(CC2)OCCO3)NS(=O)(=O)c2ccc(OC)cc2)cc1 (stereo unspecified) | 1 | 18 | 4 | 54* | 1
NC(N)=N/N=C/c1ccc(N(c2ccccc2)c2ccccc2)cc1 | 69* | -3 | / | / | /
COC(=O)C1=C(C(=O)OC)SC2(S1)C(C(=O)OC)=C(C(=O)OC)Sc1c2ssc1=O | 51* | / | / | / | /
COc1ccc2c(c1O)-c1c(OC)c(OC)cc3c1[C@H](C2)N(C)CC3 | -14 | / | / | / | /
CC(C)N1CCN(Cc2cc3c(cc2Cl)OCO3)CC1CCO (stereo unspecified) | -3 | 3 | / | -63 | /
CN1C(=O)C(C2c3ccccc3C(=O)N2Cc2ccc([N+](=O)[O-])cc2)C(=O)N(C)C1=O (stereo unspecified) | -14 | 10 | 0 | 21 | 2
CC1CCC/C=C/C2CC(O)CC2C(O)/C=C/C(=O)O1 (stereo unspecified) | 22 | -2 | 89* | 57* | 53*
COc1ccc(Oc2cc(NC(=O)c3nn(C)cc3[N+](=O)[O-])cc([N+](=O)[O-])c2)cc1 | 88* | 3 | 25 | 23 | 28
O=C(OCc1ccccc1)N1CCC2CC1c1cc(N3Cc4ccccc4-n4nncc4C3)ccc12 (stereo unspecified) | 11 | / | / | / | /
